This note sets out measurements from PubChem BioAssay (NCI).

The structures appear in SMILES notation. The panel holds about 79,000 compounds, 15% with a hit somewhere; the sample as a whole holds those more often. A number with no mark means an inactive call. The source made the active and inactive calls. Cut-off read from the data, not from the text of the source: active = growth inhibition above about 70%; inactive = the rest.

Experiment [1] is described as follows: NCI Yeast Anticancer Drug Screen. Data for the rad50 strain (AID 155).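 Note: 0% = growth of vehicle-only cultures of the same strain.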 The following applies: S. cerevisiae rad50 strain growth inhibition; at 50.0 µM; stronger effect = higher value. The essentials:
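Yeast carrying a defined DNA repair defect were exposed to test compounds, and growth was compared with vehicle-treated controls to give percent inhibition.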

Experiment [2] can be described thus: NCI Yeast Anticancer Drug Screen. Data for the mec2-1 strain (AID 157). The following applies: S. cerevisiae mec2-1 strain, at 50.0 µM, stronger effect = higher value. The essentials:
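Each compound was tested on mec2-1 yeast, a strain altered in DNA damage repair or cell cycle control. Growth inhibition is reported relative to vehicle.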

A short description of experiment [3]: NCI Yeast Anticancer Drug Screen. Data for the sgs1 mgt1 strain (AID 161).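 Note: 0% = growth of cultures given vehicle only.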 Conditions: S. cerevisiae sgs1 mgt1 strain, at 50.0 µM, stronger effect = higher value. The essentials: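 Test agents were incubated with a DNA-repair-mutant yeast strain. Growth was then read and compared against vehicle-treated controls.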
Experiment [4] in a line: NCI Yeast Anticancer Drug Screen. Data for the cln2 rad14 strain (AID 165).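 Note: 0% = growth equal to vehicle treated cultures.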 Conditions: S. cerevisiae cln2 rad14 strain, at 50.0 µM, stronger effect = higher value. The essentials:
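Test compounds were added to cln2 rad14 yeast cultures; inhibition of growth was then determined by comparison with vehicle treatment.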

Experiment [5] is described as follows: NCI Yeast Anticancer Drug Screen. Data for the bub3 strain (AID 167). Conditions: S. cerevisiae bub3 mutant strain, at 50.0 µM, stronger effect = higher value. The essentials: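 Compounds were applied to a genetically altered yeast strain carrying a cell-cycle control defect. Growth inhibition was scored against vehicle-treated controls.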
Experiment [6] is described as follows: NCI Yeast Anticancer Drug Screen. Data for the mlh1 rad18 strain (AID 175). The following applies: S. cerevisiae mlh1 rad18 strain growth inhibition; at 50.0 µM; stronger effect = higher value. Summed up: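 Inhibition values reflect reduced growth of mutant yeast versus vehicle-treated controls following compound exposure; the mutations affect DNA damage repair.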

Regarding `Nc1n[nH]c(=S)n1Cc1ccccc1`, the growth inhibition is -21.8% in experiment [1]; -10% in experiment [2]; -27.1% in experiment [3]; -18.2% in experiment [4]; -14.6% in experiment [5]; -10.7% in experiment [6].
With `CCOC(=O)CCCCCCCCCCCCCCCCC(=O)OCC`, the growth inhibition in experiment [1] is 30.9%; in experiment [2], -31.9%; in experiment [3] it was -14.2%; in experiment [4], 19.5%; in experiment [5], 7.75%; in experiment [6], 8.9%.
For `COc1cc2c(cc1OC)C(C(CBr)CBr)N(C1CCCC1)CC2` (stereo not given), the growth inhibition is -8.2% in experiment [1]; -15.3% in experiment [2]; 13.6% in experiment [3]; -19.9% in experiment [4]; -12.4% in experiment [5]; 11.6% in experiment [6].
Take `COc1ccccc1NC(=S)N/N=C(/c1ccccc1)c1ccccn1`: the growth inhibition is -50.9% in experiment [1]; 22.6% in experiment [2]; 17.4% in experiment [3]; 15.1% in experiment [4]; 20.2% in experiment [5]; 10.6% in experiment [6].
Take `CC1(C)OS2(OC(C)(C)c3ccccc32)c2ccccc21`: the growth inhibition is -10.2% in experiment [1]; 6.85% in experiment [2]; 6.5% in experiment [3]; 8.75% in experiment [4]; 6.3% in experiment [5]; 7.65% in experiment [6].
For `O=C1/C(=C/c2cccs2)CCc2ccccc21`, the growth inhibition in experiment [1] is 20.6%; in experiment [2] it was -12.4%; in experiment [3], 6.05%; in experiment [4], -16.1%; in experiment [5] it was 9.7%; in experiment [6] it was 31.9%.
As to `Cc1c(C)c(C(Cl)(Cl)Cl)c(C)c(C)c1Br`, the growth inhibition is -0.7% in experiment [1]; 4.8% in experiment [2]; -0.75% in experiment [3]; 8.15% in experiment [4]; 3.6% in experiment [5]; -7.3% in experiment [6].
As to `Clc1ccccc1CN1COc2c(ccc3ccccc23)C1`, the growth inhibition is 35.5% in experiment [1]; 14.3% in experiment [2]; 32.6% in experiment [3]; 19.6% in experiment [4]; 25.5% in experiment [5]; 22.6% in experiment [6].
As to `c1ccc(SCN(CSc2ccccc2)c2ccccc2)cc1`, the growth inhibition in experiment [1] is -1.35%; in experiment [2], 26.9%; in experiment [3], 13.8%; in experiment [4] it was 66.8%; in experiment [5] it was 22.1%; in experiment [6] it was 14.8%.
Take `CCC(NC(C)c1ccccc1)C(O)c1ccc(OCc2ccccc2)c(OCc2ccccc2)c1` (stereo not given): the growth inhibition in experiment [1] is 88.6% (active); in experiment [2], 91.5% (active); in experiment [3], 92.3% (active); in experiment [4], 91.3% (active); in experiment [5] it was 91.5% (active); in experiment [6], 87.7% (active).
Consider `CCCCCC(=O)OCCOCCOC`, for which the growth inhibition in experiment [1] is 33.7%; in experiment [2] it was -2.9%; in experiment [3], 29.6%; in experiment [4] it was 0.25%; in experiment [5], 2.25%; in experiment [6], 29.3%.
Regarding `CC(C)(C)C1CC[C@H]2c3c([nH]c4ccc(Br)cc34)[C@H]3C(=O)N(c4ccccc4)C(=O)[C@H]3[C@H]2C1` (stereo not given in full), the growth inhibition in experiment [1] was 18.4%; in experiment [2] it was -2.7%; in experiment [3] it was 27.2%; in experiment [4] it was 29.4%; in experiment [5], -0.15%; in experiment [6], 12.6%.
As for `O=C1NC(Nc2ccccc2)=NC(C(F)(F)F)(C(F)(F)F)N1`, the growth inhibition in experiment [1] is -1.5%; in experiment [2] it was 1.1%; in experiment [3] it was 36%; in experiment [4] it was 32.5%; in experiment [5], 39.6%; in experiment [6] it was -8%.
As for `CCC(=O)c1cc2c(cc1O)CC(C(=O)CC)c1ccccc1-2` (stereo not given), the growth inhibition in experiment [1] was 13.3%; in experiment [2], 6.55%; in experiment [3], 17%; in experiment [4] it was -2.55%; in experiment [5] it was 11.2%; in experiment [6] it was 12.4%.
With `Cc1ccc(S(=O)(=O)c2ccc(C)cc2C(=O)O)cc1`, the growth inhibition was -8.6% in experiment [1]; -19.3% in experiment [2]; -1.4% in experiment [3]; -9.8% in experiment [4]; -30.2% in experiment [5]; -22.4% in experiment [6].
For `CCOC(=O)NC(CI)(c1ccccc1)c1ccccc1`, the growth inhibition was 20.9% in experiment [1]; 10.2% in experiment [2]; 3.55% in experiment [3]; 7.2% in experiment [4]; -0.25% in experiment [5]; 14.6% in experiment [6].
Consider `Cc1cc(C)c2c(c1)CSCc1cc(C)cc(C)c1-2`, for which the growth inhibition is 15.7% in experiment [1]; -2.65% in experiment [2]; 19.1% in experiment [3]; 10% in experiment [4]; 1.05% in experiment [5]; 16.1% in experiment [6].
Take `O=S(=O)(NOCCCCONS(=O)(=O)c1ccccc1)c1ccccc1`: the growth inhibition was 27.6% in experiment [1]; 17.6% in experiment [2]; 11.2% in experiment [3]; 92.1% (active) in experiment [4]; 26.3% in experiment [5]; -6.15% in experiment [6].
On to `CCCCC1(CO)NC(=O)NC1=O` (stereo not given), for which the growth inhibition in experiment [1] is -4.5%; in experiment [2], -13.9%; in experiment [3], -8.7%; in experiment [4] it was 8.95%; in experiment [5] it was 2.75%; in experiment [6], -1.4%.
Turning to `CCOC(=O)c1c(C(F)(F)F)oc2c1ccc1nc3nonc3nc12`, the growth inhibition was 43.6% in experiment [1]; 21.6% in experiment [2]; 23.1% in experiment [3]; 27.5% in experiment [4]; 20.9% in experiment [5]; 35% in experiment [6].
